We go through 40 compounds from PubChem BioAssay (Tox21).

Results filed as inconclusive are left out. Values without a mark were called inactive. Calls come from the whole dose curve; as a rule, active = well fitted inhibition curve with a large enough effect in the repeat runs; inconclusive = weak or mixed curves; inactive = no such curve, though single readings can be large or run the other way.
% is set by controls: 0 for no effect and ±100 for the full control effect.

Sequence of Estrogen receptor (Homo sapiens) (P03372 whole entry, looked up): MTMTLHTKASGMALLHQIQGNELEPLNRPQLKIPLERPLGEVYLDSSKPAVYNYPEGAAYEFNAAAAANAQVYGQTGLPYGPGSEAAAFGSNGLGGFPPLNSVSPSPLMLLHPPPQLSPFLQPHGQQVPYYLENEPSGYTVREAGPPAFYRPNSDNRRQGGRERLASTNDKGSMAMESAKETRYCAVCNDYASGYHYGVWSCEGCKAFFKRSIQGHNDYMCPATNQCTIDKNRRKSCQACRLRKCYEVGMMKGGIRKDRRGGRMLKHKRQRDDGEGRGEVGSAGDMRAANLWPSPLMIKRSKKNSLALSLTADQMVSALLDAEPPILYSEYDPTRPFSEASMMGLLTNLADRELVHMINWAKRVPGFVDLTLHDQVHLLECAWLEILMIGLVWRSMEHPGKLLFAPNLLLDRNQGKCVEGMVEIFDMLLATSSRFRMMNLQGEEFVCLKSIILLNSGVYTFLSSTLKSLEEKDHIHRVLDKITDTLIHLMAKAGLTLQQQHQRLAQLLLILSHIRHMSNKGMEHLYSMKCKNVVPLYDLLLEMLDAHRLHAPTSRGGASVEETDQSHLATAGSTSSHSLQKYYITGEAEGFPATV

This experiment addresses Estrogen receptor (Homo sapiens) (UniProt P03372). Description: qHTS assay to identify small molecule antagonists of the estrogen receptor alpha (ER-alpha) signaling pathway using the BG1 cell line in the presence of 0.1 nM 17-beta-estradiol (AID 1259244). Note: nearly all actives have a fitted effect of over 50% in size. The conditions noted are these: VM7Luc4E2 (BG1) ERE-luciferase, antagonist mode, 0.1 nM E2, 22 h; series mostly up to 92.4 µM; activity change, negative = inhibition: at the top concentration. From the text: National Center for Advancing Translational Sciences [NCATS]
NIH Chemical Genomics Center [NCGC]
U.S. Environmental Protection Agency [EPA]
National Institutes of Environmental Health Sciences [NIEHS]
National Toxicology Program [NTP]
U.S. Food and Drug Administration [FDA]
Estrogen receptor (ER), a member of the nuclear hormone receptor plays an important role in development, metabolic homeostasis and reproduction. Two subtypes of ER, ER-alpha and ER-beta, have similar expression patterns with some uniqueness in both types. Endocrine disrupting chemicals (EDCs) and their interactions with steroid hormone receptors like ER causes disruption of normal endocrine function. Therefore, it is important to understand the effect of environmental chemicals in ER signaling pathway. For identifying ER antagonists, VM7Luc4E2 cell line was used to screen against Tox21 compound libraries.
VM7Luc4E2 cell line (provided by Denison MS, University of California) endogenously express full-length ER-alpha and is stably transfected with a plasmid containing four estrogen responsive elements (ERE) upstream of a luciferase reporter gene. The current screening for identification of ER-alpha inhibitors against Tox21 compound libraries used lower concentration (0.1 nM) of 17beta-Estradiol as a stimulator.
Tox21 Assay Protocol Summary:
VM7Luc4E2 cells were cultured in phenol red free assay medium containing 10% charcoal stripped FBS for 5 days prior to the assay. The cells were dispensed at 4,000 cells/well in 4 uL of assay medium into white wall/solid-bottom 1536-well plates (Corning Life Sciences, Corning, NY) using a Multidrop Combi (ThermoFisher Scientific, Waltham, MA) dispenser. After the assay plates were incubated at 37C and 5% CO2 for 24 hr, 23 nL of compounds dissolved in DMSO, positive controls or DMSO only was transferred to the assay plates by a Pintool station (Kalypsys, San Diego, CA). The transfer of compounds was followed by the addition of 1 uL of 0.1 nM (final concentration) agonist (17beta-Estradiol)/assay medium using a Flying Reagent Dispenser (FRD, Aurora Discovery, San Diego, CA). The plates were incubated at 37C and 5% CO2 for 22 hr. For luciferase reporter gene assay, 4 uL of ONE-Glo reagent (Promega Corporation, Madison, WI) was added to each well using the FRD and after 30 min incubation at room temperature luminescence intensity was measured using ViewLux plate reader (PerkinElmer, Shelton, CT).
For orientation: Quantitative high-throughput screening tests each substance at several concentrations.
Turning to `CO[Si](C)(OC)c1ccccc1`, the “activity change, negative = inhibition” value is -4.9%.

Turning to `CC(=O)NC(=O)c1ccccc1O`, the “activity change, negative = inhibition” value is -4.94% [at 42.5 µM].

Turning to `CC1CCC(CO)CC1` (stereo not given), the “activity change, negative = inhibition” value is -0.39%.

With `O=C(O)c1cc(C(=O)O)cc(C(=O)O)c1`, the “activity change, negative = inhibition” value is 0%.

For the compound `CC(COc1ccccc1)NN` (stereo not given), the “activity change, negative = inhibition” value was 0.838% [at 42.5 µM].

Take `O=C(CO)[C@@H](O)[C@H](O)[C@@H](O)CO`: the “activity change, negative = inhibition” value was 0.427% [at 42.5 µM].

For `Cc1onc(-c2c(Cl)cccc2Cl)c1C(=O)Cl`, the “activity change, negative = inhibition” value was 6.7% [at 42.5 µM].

Regarding `Nc1ccn([C@@H]2O[C@H](CO)[C@@H](O)[C@@H]2O)c(=O)n1`, the “activity change, negative = inhibition” value was -7.87%.

Take `Cc1ccnc(NS(=O)(=O)c2ccc(N)cc2)n1`: the “activity change, negative = inhibition” value is 5.92% [at 42.5 µM].

Take `CN(C)C(=O)Oc1ccc[n+](C)c1`: the “activity change, negative = inhibition” value was 2.04% [at 42.5 µM].

Regarding `CC(=O)c1ccc2ccccc2c1`, the “activity change, negative = inhibition” value was 2.96%.

For `CNCC(O)c1ccc(O)c(O)c1` (stereo not given), the “activity change, negative = inhibition” value was 2.86% [at 42.5 µM].

For the compound `CO[C@@]1(NC(=O)C(C(=O)O)c2ccc(O)cc2)C(=O)N2C(C(=O)O)=C(CSc3nnnn3C)CO[C@@H]21` (stereo not given in full), the “activity change, negative = inhibition” value is 2.68% [at 42.5 µM].

`CC1OC1C1CCC2(C)OC2C1` (stereo not given): the “activity change, negative = inhibition” value was 8.98%.

As to `CCOC(=O)CCC(=O)OCC`, the “activity change, negative = inhibition” value was 1.84%.

Regarding `COCCOC[C@H](CC1(C(=O)NC2CCC(C(=O)O)CC2)CCCC1)C(=O)Oc1ccc2c(c1)CCC2` (stereo not given in full), the “activity change, negative = inhibition” value was 0.133%.

In the case of `O=C(O)CCCC[P+](c1ccccc1)(c1ccccc1)c1ccccc1`, the “activity change, negative = inhibition” value is 5.12% [at 42.5 µM].

For `Clc1cc(Cl)cc(Cl)c1`, the “activity change, negative = inhibition” value is 0%.

Take `CC(CO)(CO)[N+](=O)[O-]`: the “activity change, negative = inhibition” value is 2.06%.

Consider `C=CCOCC(O)CO` (stereo not given), for which the “activity change, negative = inhibition” value is 2.21%.

Turning to `CCCCCCC1CCC(=O)O1` (stereo not given), the “activity change, negative = inhibition” value was 13.3%.

Regarding `CCOC(=O)c1ccccc1`, the “activity change, negative = inhibition” value was -9.67%.

Regarding `Cc1ccc(C(=O)c2ccc(CC(=O)O)n2C)cc1`, the “activity change, negative = inhibition” value is 2.64% [at 42.5 µM].

Regarding `O=C(O)CCSCCC(=O)O`, the “activity change, negative = inhibition” value was 3.2%.

For the compound `CC(=O)N[C@H]1[C@H]([C@H](O)[C@H](O)CO)OC(C(=O)O)=C[C@@H]1N=C(N)N`, the “activity change, negative = inhibition” value was 1.95% [at 42.5 µM].

As to `CC(=O)c1cnccn1`, the “activity change, negative = inhibition” value was 0.633%.

As to `CCOC(=O)C(=O)CCCCCCl`, the “activity change, negative = inhibition” value is 6.78% [at 42.5 µM].

`O=C(O)c1cn(C2CC2)c2cc(N3CCNCC3)c(F)cc2c1=O`: the “activity change, negative = inhibition” value was -8.94% [at 42.5 µM].

As for `Cc1ncc(COP(=O)(O)O)c(C=O)c1O`, the “activity change, negative = inhibition” value is -2.99% [at 42.5 µM].

For the compound `CCN[C@H]1C[C@H](C)S(=O)(=O)c2sc(S(N)(=O)=O)cc21`, the “activity change, negative = inhibition” value is 1.92% [at 42.5 µM].

On to `c1ccc(Cc2ccccc2)cc1`, for which the “activity change, negative = inhibition” value was 0.744%.

With `COc1ccc2cc1Oc1cc3c(cc1OC)CC[N+](C)(C)[C@H]3Cc1ccc(cc1)Oc1c(OC)c(OC)cc3c1[C@@H](C2)[N+](C)(C)CC3`, the “activity change, negative = inhibition” value is 2.26% [at 42.5 µM].

Consider `CCCCCCCCCCCCCCCCCCO`, for which the “activity change, negative = inhibition” value was 2.49% [at 42.5 µM].

With `CCNS(=O)(=O)c1ccc(C)cc1`, the “activity change, negative = inhibition” value was -0.603%.

Consider `CC/C=C\CCOC(C)OCC` (stereo not given), for which the “activity change, negative = inhibition” value is 5.38% [at 42.5 µM].

Regarding `CCCC(C)C(=O)OCC` (stereo not given), the “activity change, negative = inhibition” value is -3.54%.

Turning to `CCCC(=O)O[C@]1(C(=O)CC)CC[C@H]2[C@@H]3CCC4=CC(=O)CC[C@]4(C)[C@H]3[C@@H](O)C[C@@]21C`, the “activity change, negative = inhibition” value was -8.37% [at 42.5 µM].

Consider `C=COC(=O)C(C)(CC)CCC(C)C` (stereo not given), for which the “activity change, negative = inhibition” value is -7.06%.

For the compound `CCCO[Si](OCCC)(OCCC)OCCC`, the “activity change, negative = inhibition” value was -3.98%.

As for `C=COCC1CCC(COC=C)CC1` (stereo not given), the “activity change, negative = inhibition” value was 6.42%.
